From PubChem BioAssay
In the library only some 19% were active in any assay of this set; here they are far more common.
TDP1 cell CPT – qHTS for Inhibitors of human tyrosyl-DNA phosphodiesterase 1 (TDP1): qHTS in cells in presence of CPT. AID 686979, 2013. chicken DT40 Tdp1-/-;hTDP1 cells + 20 nM CPT, ATP luminescence, 48 h. 420,000 compounds, 12% hits. Potency, µM (doses to about 46.2 µM), for the others: at the highest dose activity change, negative = growth inhibition, actives largely listed as inhibitors; note: potency is the fitted concentration of half-maximal effect; nearly all actives have a fitted effect of over 55% in size
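Chicken DT40 Tdp1-/- cells complemented with human TDP1, 400 cells/well, exposed to compounds plus 20 nM camptothecin for at least 48 h at 37 C; viability read as ATP content by CellTiter-Glo luminescence.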
HT1080 IDH1KD tx – qHTS for induction of synthetic lethality in tumor cells producing 2HG: qHTS for the HT-1080-IDH1KD cell line | HT-1080 IDH1 knockdown viability, ATP luminescence, 48 h | Potency, µM (doses to about 46.1 µM), inactives show at the highest dose activity, negative = toxicity, most hits filed as cytotoxic | 360,000 compounds, 2% hits;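 note: potency is the fitted concentration of half-maximal effect; 0% = DMSO wells and -100% = cell-free medium wells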
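CellTiter-Glo luminescence after 48 h compound exposure at 37 degrees C of IDH1-knockdown HT-1080 cells in 5% FBS RPMI. %Activity scaled between DMSO wells and cell-free media wells, with curves fitted and assigned curve classes.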
HT1080-NT tox – qHTS for induction of synthetic lethality in tumor cells producing 2HG: qHTS for the HT-1080-NT fibrosarcoma cell line | HT-1080-NT fibrosarcoma viability, CellTiter-Glo ATP luminescence, 48 h | AID 686970, 2013 | Potency, µM (series often up to 46.1 µM), for the others: at the highest dose activity, negative = less viability, usual class: cytotoxic | 360,000 compounds, 1.6% hits;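 note: NT is the 2HG producing partner of a matched IDH1 knockdown line; potency is the fitted concentration of half-maximal effect; 0% = DMSO-treated cells and -100% = media-only wells without cells; nearly all actives have a fitted effect of over 55% in size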
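Luminescent CellTiter-Glo readout after 48 hours of compound exposure at 37 degrees C defined viability of HT-1080-NT cells. Activity was normalized to DMSO wells and cell-free media wells; concentration-response curves were fitted and assigned curve classes.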
IL-1B inflam inh – qHTS for Inhibitors of Inflammasome Signaling: IL-1-beta AlphaLISA Primary Screen; THP-1 LPS/ATP IL-1B secretion, AlphaLISA, 16 h; stronger effect = lower value; activity change, % at 57.5 µM; 360,000 compounds, 4.7% hits; AID 743279, 2014; in the data active = activity change below about -50%; inconclusive = mostly about -30% to -49%
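Secreted IL-1B measured by AlphaLISA bead assay after 16 h compound exposure of THP-1 cells; compounds (final up to 57.5 uM) added 1 h before LPS (250 ng/mL) and ATP (1.25 mM) stimulation; lower signal means less secretion.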
TDP1 cell noCPT – qHTS for Inhibitors of human tyrosyl-DNA phosphodiesterase 1 (TDP1): qHTS in cells in absence of CPT | 420,000 compounds, 15% hits | Potency, µM (doses to about 46.2 µM), for the others: at the highest dose activity change, negative = growth inhibition, hits mostly inhibitors | AID 686978, 2013 | DT40 Tdp1-/- hTDP1 cells, no CPT, ATP luminescence, 48 h; note: potency is the fitted concentration of half-maximal effect; nearly all actives have a fitted effect of over 55% in size
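A cellular qHTS used chicken DT40 cells lacking endogenous Tdp1 but carrying stably transfected human TDP1. Compounds were applied without camptothecin, and cell growth kinetics were judged by ATP-dependent luminescence after ≥48 hr.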
* marks the source's active call; other numbers are inactive results; ? = inconclusive; · = no result given; [ ] = dose if it differs, or a comment. Unless noted, calls come from the whole dose curve; as a rule, active = well fitted curve in the direction sought with a large enough effect; inconclusive = small, poorly fitted or top-dose-only effect, or another doubt; inactive = no such curve, though single readings can be large; an effect the other way counts as inactive or inconclusive. Unless noted, % is set by controls: 0 for no effect and ±100 for the full control effect.

SMILES	TDP1 cell CPT	HT1080 IDH1KD tx	HT1080-NT tox	IL-1B inflam inh	TDP1 cell noCPT
Cc1ccccc1NC(=O)C1CCCN(C(=O)Nc2ccc(F)cc2)C1 (stereo not drawn)	-18%	3%	7%	-7	?
O=C(NCCc1ccc(Cl)cc1)c1ccc(CS(=O)(=O)Cc2ccccc2F)o1	?	·	·	·	21µM*
C[C@H](CO)N1C[C@H](C)[C@@H](CN(C)Cc2ccncc2)Oc2c(cccc2N(C)C)C1=O	3%	13%	?	0	3%
Cc1ccc(CSc2nc3c(c(=O)[nH]2)CCC3)cc1	-7%	17%	1%	20	-4%
O=C(Nc1ccccc1Br)c1ccccc1-c1ccccc1	5.8µM*	?	?	13	6.5µM*
Cn1c(N2CCCCC2)nc2c1c(=O)[nH]c(=O)n2C	-2%	-1%	-4%	28	-13%
Cc1cc(N=Cc2c(O)n(-c3cccc(C(F)(F)F)c3)c(=O)c3ccccc23)no1	18µM*	0%	-2%	22	23µM*
CCCCCC(=O)N1C[C@@H](O)[C@H](n2cc(COC(=O)c3ccccc3)nn2)C[C@@H]1c1ccc(C)cc1	-3%	-5%	-9%	-17	5%
CC(=O)Nc1ccc(-c2cc(C(=O)O)c3ccccc3n2)cc1	-8%	?	-3%	24	25%
CO[C@@H]1CN(C)C(=O)c2ccc(NS(=O)(=O)c3c(C)noc3C)cc2OC[C@@H](C)NC[C@@H]1C	-8%	24%	13%	44	34%
CCOc1ccc(C(=O)Nc2cccc(NC(=O)c3ccc(Cl)cc3Cl)c2)cc1	?	·	·	·	21µM*
Cc1cc(Cl)cc(C)c1OCCNCc1ccccc1	?	?	18µM*	-96*	21µM*
COc1cc(NC(=O)c2ncn[nH]2)cc(OC)c1OC	-14%	7%	0%	32	10%
CCS(=O)(=O)c1ncc(N(Cc2ccco2)Cc2sccc2C)c(C(=O)Nc2cc(C)ccc2C)n1	?	·	·	·	21µM*
Nc1ccc(-c2nc3ccc([N+](=O)[O-])cc3[nH]2)cc1	?	-2%	1%	-80*	?
CCCN(CCC)CC(O)CN1C(=O)N(CN2C(=O)N(CC(O)CN(CCC)CCC)C(=O)C2(C)C)C(C)(C)C1=O (stereo not drawn)	5%	-5%	-29%	-65*	8%
O=C(C1CCN(Cc2ccccc2O)CC1)N1CCN(Cc2ccc3c(c2)OCO3)CC1	-1%	-10%	0%	-17	1%
N/C(=N\OC(=O)N1c2ccccc2Sc2ccccc21)c1ccccc1	?	-13%	-8%	-11	?
CCCCSCCCNC(=O)Nc1ccc(CC)cc1	-1%	-6%	0%	-75*	-37%
CCOc1ccc(NS(=O)(=O)c2ccc(NC(=O)N3CCCC3)cc2)cc1	-30%	·	·	·	?
COc1ccccc1Nc1nc2ccc(C)cc2n2cnnc12	?	5%	-2%	-12	18µM*
CCOc1cc(CNCc2cccs2)cc(Br)c1OC	?	-12%	-23%	0	?
O=C(/C=C/c1ccccc1)Nc1ccc(S(=O)(=O)N2CCOCC2)cc1	-18%	-8%	0%	8	-18%
COc1ccc(C2=NN(C(=O)CSc3ncccn3)C(c3ccc(OC)cc3)C2)cc1 (stereo not drawn)	?	1%	-2%	8	?
CC1=NN(C(=O)Cc2ccc([N+](=O)[O-])cc2)C(O)(c2ccccc2)C1 (stereo not drawn)	4.1µM*	?	?	-2	5.2µM*
SMILES	TDP1 cell CPT	HT1080 IDH1KD tx	HT1080-NT tox	IL-1B inflam inh	TDP1 cell noCPT
COc1ccc2nc(/N=C/c3c(C)[nH]n(-c4ccc(C)cc4)c3=O)sc2c1	13µM*	?	?	16	?
COC(=O)C1CCN(C(=O)c2ccc(OC)c(S(=O)(=O)N3CCCc4ccccc43)c2)CC1	?	-2%	1%	5	?
Oc1c(C(Nc2cccc(C(F)(F)F)c2)c2ccncc2)ccc2cccnc12 (stereo not drawn)	16µM*	?	-29%	60	18µM*
COc1cc(/C=C2\N=C(C)OC2=O)cc(Cl)c1OC(C)=O	15µM*	2%	3%	17	?
CC1CCN(CC(O)CN2c3ccccc3Sc3ccccc32)CC1 (stereo not drawn)	?	11%	-2%	0	18µM*
CN1/C(=C\C(=O)COc2ccc3c(c2)OCO3)C(C)(C)c2ccccc21	8.2µM*	-28%	-22%	-78*	8.2µM*
O=C(CCNC(=O)c1ccc([N+](=O)[O-])cc1)NCc1cccs1	0%	2%	6%	12	-9%
Cc1cccc(N(C)C(=O)Cn2cnc3nc4c(cc3c2=O)CCCC4)c1	-23%	·	·	·	-20%
Cc1cc(OC(=O)Nc2ccccc2)ccc1Cl	8%	4%	3%	2	4%
COc1ccccc1N(Cc1ccccc1)S(=O)(=O)c1cccc(C(=O)N2CCCCC2)c1	?	?	?	-58*	18µM*
COc1cccc(C(=O)COc2ccc3c(C)cc(=O)oc3c2)c1	3.3µM*	?	-20%	-14	2.3µM*
COc1cccc(C2CC(c3ccccc3)Nc3ncnn32)c1 (stereo not drawn)	-6%	-4%	-13%	-5	-27%
Cc1cc(C)c(C)c(S(=O)(=O)N2CCN(C(=O)c3ccccc3OCc3c(C)noc3C)CC2)c1C	?	-28%	-2%	12	18µM*
CCOC(=O)c1ccc(/[N+]([O-])=C/c2ccccc2)cc1	13µM*	-1%	-3%	-19	?
NC(=NCCc1c[nH]c2ccccc12)NC(=O)c1ccc(F)cc1	0%	?	-27%	-63*	?
Nc1ncnc2c1ncn2[C@@H]1O[C@H](C(=O)N[C@@H](CO)Cc2ccccc2)[C@@H](O)[C@H]1O	0%	19%	28%	0	-11%
